Shown are actives, neighbours in structure and some others; about 4.1% of the full set was active somewhere.
hgDAF12 agonist = hgDAF-12 agonism, primary luciferase screen; HEK293 GAL4-hgDAF12 UAS-luciferase reporter, agonist luminescence; normalized to butyrate control; activation, % at 6.8 µM; actives 1.8% (n = 370,000); AID 687014;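 active means activation above a cutoff set at the mean of all screened compounds plus 3 SD, cut at about 10% in these data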;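 further: 0% = DMSO wells and 100% = sodium butyrate wells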
hcDAF-12 act = H. contortus DAF-12 activation, primary screen | activation, % at 6.8 µM | AID 652067 | HEK293 hcDAF-12 lit1-tk-luc reporter, luminescence; 0% DMSO, 100% Δ7-dafachronic acid | actives 1.4% (n = 370,000);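 active means activation above the mean of all tested compounds plus 3 SD, cut at about 5.5% in these data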;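 further: 100% = response to 3 µM Δ7-dafachronic acid high control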
ssDAF12 agonist = S. stercoralis DAF-12 activation, primary screen; actives 1% (n = 370,000); HEK293 ssDAF-12/GRIP1 lit1-tk-luc reporter, luminescence; % of 3 µM dafachronic acid response; AID 652126; activation, % at 6.8 µM;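 active means activation above the mean over all tested compounds plus 3 SD, cut at about 0.9% in these data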;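 further: 0% = DMSO-only wells and 100% = 3 µM delta7-dafachronic acid wells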
DAX1 inh-1 = inhibitors of human orphan nuclear receptor DAX1 (NR0B1) | HEK293 Gal4-DAX1 luciferase reporter, luminescence | actives 0.99% (n = 340,000) | inhibition, % at 6.75 µM | P51843;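 active means inhibition above the mean over all tested compounds plus 3 SD, cut at about 4.2% in these data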;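 further: 0% = DAX1-transfected cells with DMSO and 100% = empty-vector control cells with DMSO; inhibition shows as a rise in luminescence from relieved DAX1 repression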
Target sequence (P51843 207-470 limits assumed): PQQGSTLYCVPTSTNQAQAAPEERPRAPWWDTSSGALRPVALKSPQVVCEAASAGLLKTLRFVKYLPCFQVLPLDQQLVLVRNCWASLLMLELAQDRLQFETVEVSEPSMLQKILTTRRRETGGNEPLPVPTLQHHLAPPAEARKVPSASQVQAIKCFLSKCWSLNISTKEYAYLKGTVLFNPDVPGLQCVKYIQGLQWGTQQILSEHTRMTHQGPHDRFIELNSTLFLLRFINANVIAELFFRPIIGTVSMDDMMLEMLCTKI
DAX1 inh-2 = blocks DAX1 repression of SF-1 activated StAR promoter; HEK293T StAR-luciferase reporter, SF-1/DAX-1 repression relief; inhibition, % at 6.8 µM; actives 1.1% (n = 370,000);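 active means inhibition above the mean over all tested compounds plus 3 SD, cut at about 3.6% in these data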;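 further: 0% = DAX-1 cells with DMSO and 100% = cells lacking DAX-1 with DMSO; higher inhibition means more luminescence from relief of DAX-1 repression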
Active calls of the source: *; x = no result shown.

SMILES | hgDAF12 agonist | hcDAF-12 act | ssDAF12 agonist | DAX1 inh-1 | DAX1 inh-2
CN(C)/N=C/C=C1\CCC/C(=C/c2cccs2)C1=O | 12* | 1 | 0 | 4.4* | 1
CN1c2ccc(-c3cccc(F)c3)cc2[C@H]2[C@H](CCN2S(=O)(=O)c2cccc(F)c2)[C@H]1CO | -1 | -1 | -2 | x | 1
Cc1cc(C)nc(SCC(=O)N2CCc3ccccc32)n1 | 4 | 0 | 0 | 1 | 4.3*
Cc1ccc2nc(-c3ccccc3)cc(C(=O)NCC3CCCO3)c2c1 (stereo not given) | 2 | 0 | -1 | x | 0
COc1ccc(NC(=O)CSCC(=O)Nc2sccc2C#N)cc1 | 1 | 1 | 1.0* | -1 | 0
COC(=O)CCN(C(=O)c1cccc(OC(C)=O)c1)c1ccccn1 | 0 | 0 | -1 | 4.5* | 0
CCCCc1c(-c2ccccc2OC)ncn1Cc1cccc(C)c1 | -2 | 0 | -1 | x | 0
C[C@@H]1CCN(C2CC2)S(=O)(=O)c2ccc(N3CC[C@H](O)C3)cc2O1 | -2 | -1 | -1 | x | 0
OC1(c2cccc(C(F)(F)F)c2)CCN(CCN2CCCCC2)CC1 | 0 | 0 | 1.6* | 2 | 0
CC/C(=N/NC(=O)c1ccccc1)c1ccc(OCCN2CCOCC2)cc1 | 10 | 2 | 1.6* | 1 | 2
Cn1cc([N+](=O)[O-])c(C(=O)NCc2cc3ccccc3[nH]2)n1 | 3 | 3 | 1.8* | 1 | 1
CC(NCCc1ccc(S(N)(=O)=O)cc1)C(=O)NCCc1ccc(F)cc1 (stereo not given) | -1 | -1 | -1 | 5.1* | 0
CN(Cc1nc(-c2ccccc2)no1)C1CCOCC1 | 11* | 2 | -1 | 4.8* | 1
O=C(OCc1nc2ccccc2s1)c1ccc(Br)s1 | 5 | 3 | 1.1* | 2 | 0
O=C(C1CCN(S(=O)(=O)c2ccc3[nH]c(=O)oc3c2)CC1)N1CCCC1 | 3 | -1 | -1 | x | -1
CN(C)/C=C(/C(=O)c1ccccc1Cl)S(=O)(=O)c1ccccc1 | -2 | -1 | -1 | 3 | 2
CC(C)N(C)c1ncnc2c1ncn2[C@H]1CN(Cc2cccnc2)C[C@@H](CO)O1 | -1 | -1 | 8.1* | x | -1
Cc1sc(NC(=S)Nc2ccc(F)cc2)c(C(N)=O)c1C | 1 | 2 | -1 | 0 | 0
O=C(N[C@@H](Cc1cccnc1)C(=O)N1CCC[C@H]1C(=O)NC1CCCC1)c1cccs1 | -3 | -1 | 0 | x | -2
COc1ccc(-c2nc3c4ccccc4ccn3c2Cc2cccc(Cl)c2)cc1OC | 4 | 5 | 1.1* | x | -1
CC(C)(C)C1CCC(=NNC(=O)c2ccccc2-n2cccc2)CC1 (stereo not given) | 0 | 6.0* | 0 | -1 | 0
COC(=O)[C@]12C[C@H](CC(=O)N3CCN(C(=O)C4CC4)CC3)C(=O)N(Cc3ccco3)C1=C[C@H](COCc1ccccc1)O[C@@H]2C | 2 | -2 | -1 | x | 0
Cc1nc2ccc(F)cc2cc1C(=O)NCC1CCCO1 (stereo not given) | -1 | 5.8* | 0 | 0 | 0
COc1ccc(-c2noc(-c3cccnc3)n2)cc1OC | 9 | 1 | -1 | 4 | 2
NNC(=O)CCn1nnc2ccccc21 | -1 | -1 | -1 | 1 | 0
SMILES | hgDAF12 agonist | hcDAF-12 act | ssDAF12 agonist | DAX1 inh-1 | DAX1 inh-2
Nc1nc(-c2ccc3c(c2)OCCO3)cs1 | 6 | 4 | -1 | 2 | 2
COc1cc(C2C(C#N)=C(N)OC3=C2C(=O)CC(C)(C)C3)c([N+](=O)[O-])cc1OC (stereo not given) | -2 | 0 | -1 | 1 | 0
Cc1ccnc(NC(=O)c2ccc3c(c2)C(=O)N(CC(C)C)C3=O)c1 | 5 | 1 | -1 | 0 | 3.7*
CCCCCn1c(C)c(CC(=O)Nc2ccc(Oc3cccnc3)c(C)c2)c2ccccc21 | -1 | -1 | 0 | x | 1
CCOC(=O)C1=C(C(=O)OCC)C2N(Cc3ccc(C#N)cc3)c3ccccc3[C@@]23C[C@@H](C(=O)OC)N(S(=O)(=O)c2c(C)noc2C)C3=N1 (stereo not given in full) | 0 | -1 | -1 | x | -1
CCn1ncc(C(=O)Nc2cc(C)on2)c1C | 12* | 1 | -1 | 2 | 1
COc1ccc(CCC(=O)Nc2sccc2C#N)cc1 | 12* | 2 | 0 | x | 3
O=C(CC1C(=O)OCN1C(=O)OCc1ccccc1)OCC(=O)c1ccccc1 (stereo not given) | -1 | 0 | 0 | 4.9* | 0
[C-]#[N+][C@]12C(=O)[C@H](C=C(Cl)[C@@]1(C)C=C)C(C)(C)[C@H]1C(=O)N(C)c3cccc2c31 | -4 | -2 | -2 | x | -2

High-throughput results deposited in PubChem BioAssay by The Scripps Research Institute Molecular Screening Center.
